Laboratory results as given in the supplement of paper PMC9694430.
Several values for one entry are separate records, joined by “and”; a condition that tells them apart may be missing. Equal values may be shown once.

Assays:
Assay in all cases: thermal shift delta Tm vs DMSO control; higher = stronger stabilization (binding)
Settings in all cases: 12.5 µM; protein concentration 2 µM
LOC_OS01G01410-cb001 = tested on: LOC_OS01G01410-cb001
Outline: (§1)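 Rice kinase domain constructs were expressed in E. coli, purified, and tested by differential scanning fluorimetry with compound added in DMSO. Each well of a 96-well plate held 19.5 μl of 2 μM kinase in 100 mM potassium phosphate pH 7.5, 150 mM NaCl, 10% glycerol and 5 × SYPRO Orange, and fluorescence was read from 25°C to 95°C at 0.05°C/s. The melting temperature shift is the mean of triplicates, taken against protein with DMSO alone after Boltzmann fitting.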

LOC_OS01G02750-cb003 = tested on: LOC_OS01G02750-cb003
Outline: as §1

LOC_OS01G10900-cb004 = tested on: LOC_OS01G10900-cb004
Outline: as §1

LOC_OS01G13800-cb001 = tested on: LOC_OS01G13800-cb001
Outline: as §1

LOC_OS01G14860-cb001 = tested on: LOC_OS01G14860-cb001
Outline: as §1

LOC_OS01G21960-cb002 = tested on: LOC_OS01G21960-cb002
Outline: as §1

LOC_OS01G39600-cb002 = tested on: LOC_OS01G39600-cb002
Outline: as §1

LOC_OS01G48390-cb002 = tested on: LOC_OS01G48390-cb002
Outline: as §1

LOC_OS01G51400-cb002 = tested on: LOC_OS01G51400-cb002
Outline: as §1

LOC_OS01G52050-cb004 = tested on: T1, LOC_OS01G52050-cb004
T1 sequence (whole entry): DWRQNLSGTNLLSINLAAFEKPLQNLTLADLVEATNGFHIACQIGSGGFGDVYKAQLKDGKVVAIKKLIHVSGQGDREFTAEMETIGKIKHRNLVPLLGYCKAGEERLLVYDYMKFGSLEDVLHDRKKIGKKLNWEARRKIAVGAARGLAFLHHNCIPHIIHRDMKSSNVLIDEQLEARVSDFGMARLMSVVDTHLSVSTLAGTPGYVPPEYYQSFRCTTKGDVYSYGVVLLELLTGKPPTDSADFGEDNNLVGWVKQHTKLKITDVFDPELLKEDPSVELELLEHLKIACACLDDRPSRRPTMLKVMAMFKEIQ
Outline: as §1

Structure (SMILES)	thermal shift delta Tm (LOC_OS01G01410-cb001)	thermal shift delta Tm (LOC_OS01G02750-cb003)	thermal shift delta Tm (LOC_OS01G10900-cb004)	thermal shift delta Tm (LOC_OS01G13800-cb001)	thermal shift delta Tm (LOC_OS01G14860-cb001)	thermal shift delta Tm (LOC_OS01G21960-cb002)	thermal shift delta Tm (LOC_OS01G39600-cb002)	thermal shift delta Tm (LOC_OS01G48390-cb002)	thermal shift delta Tm (LOC_OS01G51400-cb002)	thermal shift delta Tm (LOC_OS01G52050-cb004)
Cn1cc(/C=C2\C(=O)Nc3cccnc32)c2ccccc21	3.9 °C	0.74 °C	1.42 °C	-0.51 °C	0.68 °C	1.44 °C	-0.03 °C	1.92 °C	0.44 °C	1.86 °C
CC1(C)CNc2cc(NC(=O)c3cccnc3NCc3ccncc3)ccc21 [Motesanib Diphosphate (AMG-706)]	1.13 °C	0.81 °C	0.63 °C	0.38 °C	0.51 °C	0.76 °C	-0.19 °C	0.41 °C	-0.07 °C	-0.22 °C
O=C(NC1CCNCC1)c1n[nH]cc1NC(=O)c1c(Cl)cccc1Cl	0.79 °C and -0.04 °C	0.32 °C and 1.46 °C	0.21 °C and 0.72 °C	-0.01 °C and 1.05 °C	4.91 °C and 5.53 °C	0.86 °C and 0.55 °C	-0.04 °C and 0.17 °C	0.25 °C and 0.54 °C	-0.23 °C and 0.38 °C	-0.1 °C and 0.56 °C
Cc1cc(NC(=O)c2cccc(NC(=O)/C=C/CN(C)C)c2)ccc1Nc1nccc(-c2cccnc2)n1	1.77 °C	1.69 °C	4.22 °C	0.46 °C	1.25 °C	1.6 °C	6.45 °C	1.99 °C	0.73 °C	0.75 °C
CNc1nc(Nc2cnn([C@H]3CCN(C4COC4)C[C@@H]3F)c2Cl)ncc1C(F)(F)F	0.23 °C	0.99 °C	0.28 °C	0.15 °C	0.15 °C	1.33 °C	0.09 °C	1.82 °C	0.18 °C	1.16 °C
CCCCOc1c(C(=O)c2c(F)cc(C)cc2F)c[nH]c2nncc1-2	1.01 °C	0.64 °C	1.09 °C	0.41 °C	2.54 °C	1.36 °C	0.07 °C	0.94 °C	0 °C	0.38 °C
Cc1nc(NC(=O)N2CCC[C@H]2C(N)=O)sc1-c1ccnc(C(C)(C)C(F)(F)F)c1 [Alpelisib (BYL719)]	0.28 °C	1.42 °C	3.68 °C	-0.51 °C	-0.19 °C	0.02 °C	-0.17 °C	0.54 °C	0.42 °C	0.12 °C
C1=N/C2=N/c3ccc(OCCN4CCCC4)c(c3)COC/C=C/COCc3cccc(c3)C(=C1)N2 [Pacritinib (SB1518)]	2.82 °C	2.89 °C	2.75 °C	-0.21 °C	4.13 °C	2.75 °C	4.09 °C	2.71 °C	0.34 °C	8.62 °C
CCc1nc(C(N)=O)c(Nc2ccc(N3CCC(N4CCN(C)CC4)CC3)c(OC)c2)nc1NC1CCOCC1 [Gilteritinib (ASP2215)]	4.13 °C	2.42 °C	2.14 °C	0.93 °C	2.59 °C	3.21 °C	2.87 °C	1.66 °C	0.63 °C	8.54 °C
Fc1ccc2[nH]ccc2c1-c1nc(N2CCOCC2)c2sc(CN3CCN(CC4CC4)CC3)cc2n1	0.26 °C	0.77 °C	2.96 °C	-0.36 °C	0.37 °C	-0.01 °C	-0.27 °C	0.62 °C	-0.02 °C	0.03 °C
Cc1ccc(NC(=O)c2ccc(CN3CC[C@H](N(C)C)C3)c(C(F)(F)F)c2)cc1Nc1nccc(-c2cncnc2)n1 [Bafetinib (INNO-406)]	0.65 °C	0.59 °C	0.73 °C	0.04 °C	0.5 °C	0.66 °C	-0.18 °C	1.17 °C	0.46 °C	0.61 °C
Cn1cc(-c2cnn3c(N)c(Br)c([C@@H]4CCCNC4)nc23)cn1	0.38 °C	0.39 °C	0.35 °C	0.21 °C	0.82 °C	1.25 °C	0.31 °C	0.35 °C	0.23 °C	0.71 °C
CNc1nc(-c2ccc3c(N)n[nH]c3c2)cc(N2C[C@@H](C(=O)NC3CCCCC3)CC[C@H]2C)n1	-0.44 °C	0.32 °C	0.09 °C	0.25 °C	0.55 °C	1.02 °C	-5.84 °C	0.39 °C	0.44 °C	0.02 °C
CC(C)CC(NC(=O)C(Cc1ccccc1)NC(=O)C(CCC(N)=O)NC(=O)C(Cc1ccc(O)cc1)NC(=O)C(C)NC(=O)CNC(=O)C(CCCCN)NC(=O)C(Cc1c[nH]c2ccccc12)NC(=O)C(NC(=O)C(Cc1c[nH]c2ccccc12)NC(=O)C(CCCCN)NC(=O)CNC(=O)C(CC(N)=O)NC(=O)C(CCC(=O)O)NC(=O)C(Cc1c[nH]c2ccccc12)NC(=O)C(NC(=O)C(Cc1c[nH]c2ccccc12)NC(=O)C(CO)NC(=O)CNC(=O)C1CCCN1C(=O)C(Cc1c[nH]c2ccccc12)NC(=O)C(CCC(N)=O)NC(=O)C(Cc1ccccc1)NC(=O)CNC(=O)C(N)Cc1c[nH]cn1)C(C)O)C(C)O)C(=O)NC(CCCCN)C(=O)NCC(=O)NCC(=O)NCC(=O)NCC(=O)NC(CO)C(=O)NC(CCCNC(=N)N)C(=O)NC(CCCNC(=N)N)C(=O)NC(CCCNC(=N)N)C(=O)NC(CCCNC(=N)N)C(=O)NC(CCCNC(=N)N)C(=O)NC(CCCNC(=N)N)C(=O)NC(CCCNC(=N)N)C(=O)NC(CCCNC(=N)N)C(=O)NC(CCCNC(=N)N)C(=O)O (stereo not given)	0.36 °C	-0.66 °C	1.09 °C	1.22 °C	0.08 °C	1.26 °C	2 °C	1.2 °C	-0.25 °C	1.43 °C
FC(F)(F)c1ccc(/C=C/c2nc(COc3ccc(CCCCn4ccnn4)cc3)co2)cc1 [Mubritinib (TAK 165)]	0.34 °C	-0.49 °C	0.23 °C	0.16 °C	0.08 °C	-0.04 °C	-0.52 °C	0.23 °C	-0.08 °C	0.24 °C
COc1cc2c(Oc3ccc4[nH]c(C)cc4c3F)ncnc2cc1OCCCN1CCCC1 [Cediranib (AZD2171)]	0.9 °C	0.39 °C	0.21 °C	0.33 °C	0.26 °C	0.39 °C	0.22 °C	0.63 °C	0.05 °C	0.09 °C
CS(=O)(=O)c1cccc(CNc2nc(Nc3ccc4c(c3)CCC(=O)N4)ncc2C(F)(F)F)c1	3.58 °C	3.6 °C	1.39 °C	-0.34 °C	3.83 °C	3.04 °C	7.76 °C	3.42 °C	2.2 °C	5.18 °C
COc1cc2c(c(OC)c1OC)-c1c(cc3c(c1OC)OCO3)CC(C)C(C)C2 (stereo not given) [Schisandrin B (Sch B)]	0.01 °C	-0.07 °C	0.21 °C	-0.06 °C	0.19 °C	0.19 °C	-3.57 °C	0.18 °C	0.24 °C	-0.05 °C
